Screening data as filed in PubChem BioAssay.
This is a sample that favours compounds with a hit; in the whole collection about 1.5% have one here.
Rin1-Abl PPI inh: human Rin1-Abl interaction inhibition; inhibition, % at 7.35 µM; TR-FRET Rin1/Abl binding, biochemical; actives 0.4% (n = 360,000); in the data active = inhibition above about 5%, passing the limit was not always enough
AI-2 QS mod: Vibrio harveyi AI-2 quorum sensing modulation; Vibrio harveyi JMH597 AI-2 luminescence/OD600 ratio, 9 h; active compounds read low; strain lacks LuxN and CqsS sensors; 0 = neutral-control median; activity change, % at 7.5 µM; actives 0.4% (n = 300,000); AID 2094; in the data active = activity change below about -75%, passing the limit was not always enough; inconclusive = no clear call, values can overlap the other calls;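 also: luminescence divided by OD600 gain over 9 h not by final OD600 alone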
ARNT TACC3 PPI: disrupts binding between human ARNT and TACC3; Q9Y6A5; AlphaScreen His-ARNT PAS-B/GST-TACC3 binding, luminescence; TACC3 fragment carries E629A point mutation; inhibition, % at 9.99 µM; actives 0.66% (n = 390,000); AID 623870;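 active = mean inhibition of replicates at least 50% and at least half of replicates each reaching 50%; inconclusive = half or more replicates reach 50% but mean below 50%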
sPLA2-III inh: Blocks human group III sPLA2 activity; Q9NZ20; QFRET BODIPY PC-A2 liposome hydrolysis, fluorescence; inhibition, % at 12.2 µM; actives 0.56% (n = 370,000); AID 743126;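 active = inhibition above mean plus 3 SD of compounds lying within the high and low control bounds, cut at about 19% in these data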
Target sequence (Q9NZ20 whole entry, looked up): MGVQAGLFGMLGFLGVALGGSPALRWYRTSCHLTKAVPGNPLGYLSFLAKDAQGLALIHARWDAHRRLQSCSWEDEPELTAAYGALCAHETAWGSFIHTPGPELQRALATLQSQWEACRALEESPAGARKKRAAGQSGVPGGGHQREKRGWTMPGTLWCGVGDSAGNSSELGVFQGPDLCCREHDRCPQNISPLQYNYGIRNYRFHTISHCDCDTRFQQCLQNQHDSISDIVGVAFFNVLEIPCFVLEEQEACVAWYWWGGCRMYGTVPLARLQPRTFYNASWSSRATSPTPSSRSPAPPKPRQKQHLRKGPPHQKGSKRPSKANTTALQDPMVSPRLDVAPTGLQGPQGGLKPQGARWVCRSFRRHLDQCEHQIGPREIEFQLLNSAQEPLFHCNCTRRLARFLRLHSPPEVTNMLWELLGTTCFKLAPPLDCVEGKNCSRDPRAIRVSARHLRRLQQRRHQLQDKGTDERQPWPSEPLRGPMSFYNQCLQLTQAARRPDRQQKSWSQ
JMH597 growth rt: retest Vibrio harveyi JMH597 growth inhibition; shares compounds with AI-2 QS mod; OD600 absorbance, 9 h; lacks LuxN and CqsS sensors; growth inhibition, % at 7.5 µM; actives 1% (n = 750);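 active = every replicate shows growth inhibition above 50%; inconclusive = at least half, but not all, replicates pass that cutoff; inactive = fewer than half of replicates pass it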
BB721 const-QS lum: retest counter-screen: lowers luminescence of constitutive-QS Vibrio harveyi BB721; 9 h; actives 95% (n = 750); shares compounds with AI-2 QS mod; inhibition, % at 7.5 µM;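 active = inhibition above about 80% in every replicate, not just on average, limit read from the data; inconclusive = at least half of replicates past the limit, but not all; inactive = fewer than half of replicates past the limit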
BB721 growth: retest: inhibitors of Vibrio harveyi BB721 growth; actives 3% (n = 750); growth inhibition, % at 7.5 µM; OD600 absorbance, 9 h; shares compounds with AI-2 QS mod;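 active = every replicate shows growth inhibition above 50%; inconclusive = at least half but not all replicates above 50% inhibition; inactive = under half of replicates above 50% inhibition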
AI-2 QS JMH597: Vibrio harveyi AI-2 signaling luminescence modulation – JMH597 strain, confirmation | AID 2736 | actives 97% (n = 750) | inhibition, % at 7.5 µM | shares compounds with AI-2 QS mod | Vibrio harveyi JMH597 AI-2 quorum sensing luminescence, 9 h; luxN and CqsS knockout, AI-2 only;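 active = every replicate shows more than 75% inhibition of signal versus neutral control wells; inconclusive = half to three quarters of replicates exceed 75% inhibition; inactive = fewer than half of replicates exceed 75% inhibition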
Rin1-Abl confirm: Rin1-Abl interaction inhibition confirmation | shares compounds with Rin1-Abl PPI inh | TR-FRET Rin1-Abl binding, purified proteins | inhibition, % at 7.35 µM | actives 49% (n = 1,300) | AID 602124
GFP quench: counter-screen for Rin1-Abl inhibitors: GFP fluorescence quenchers | shares compounds with Rin1-Abl PPI inh | inhibitors/quenchers counterscreen | inhibition, % at 6.75 µM | actives 8.5% (n = 1,300) | AID 602125;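 also: ABL1-eGFP fusion protein alone without its partner RIN1-SBP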
GFP quench dose: GFP fluorescence interference dose response; shares compounds with Rin1-Abl PPI inh; GFP fluorescence interference/quenching counterscreen; IC50, µM; 230 tested, under 10 active; AID 602182; call rule not given here;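 also: ABL1-eGFP fusion protein alone without its RIN1 binding partner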
Each line names hits and unclear results; the compound was inactive in the other large screens (follow-up assays come after a bar, where shown). Rule as the data show it, unless noted: active = inhibition above about 6.5%; inactive = the rest.

CCC(C)NC(=O)c1c(N)n(Cc2ccc3c(c2)OCO3)c2nc3ccccc3nc12 (centres undefined)	Rin1-Abl PPI inh 8.5 | Rin1-Abl confirm inactive | GFP quench inactive
O=C(Cc1ccccc1)N1CCCCN2[C@@H](CO)[C@H](c3ccc(C#Cc4ccccc4)cc3)[C@@H]2C1	none (no result: Rin1-Abl PPI inh, AI-2 QS mod, sPLA2-III inh)
CCC(C)NC(=O)c1c(N)n(CCCOC)c2nc3ccccc3nc12 (centres undefined)	Rin1-Abl PPI inh 27 | Rin1-Abl confirm inactive | GFP quench inactive
COc1cccc(C(c2nnnn2-c2ccc3c(c2)OCCO3)N2CCC(n3c(=O)[nH]c4ccccc43)CC2)c1OC (centres undefined)	Rin1-Abl PPI inh 20 (no result: AI-2 QS mod, ARNT TACC3 PPI) | Rin1-Abl confirm 19 | GFP quench inactive | GFP quench dose inactive
CC=Cc1ccc2n(c1=O)C[C@H]1[C@H](CO)[C@@H](C(=O)OC)[C@@H]2N1CC1CCCCC1 (mixture of isomers)	none (no result: Rin1-Abl PPI inh, AI-2 QS mod, sPLA2-III inh)
CC(C)CCNC(=O)c1c(N)n(CC2CCCO2)c2nc3ccccc3nc12 (centres undefined)	none
Nc1c(C(=O)NCCN2CCOCC2)c2nc3ccccc3nc2n1Cc1ccccc1	none (no result: AI-2 QS mod)
COC(=O)CCCCC1SCC(NC(=O)c2ccccc2)C1Cl (centres undefined)	Rin1-Abl PPI inh 9.2 | Rin1-Abl confirm 14 | GFP quench inactive
Cn1ncnc2c(=O)n(C)c(=O)nc1-2	Rin1-Abl PPI inh 29, AI-2 QS mod -81 (no result: sPLA2-III inh) | Rin1-Abl confirm 48 | GFP quench inactive | GFP quench dose inactive
COCCCn1c(N)c(C(=O)Nc2ccccc2)c2nc3ccccc3nc21	none (no result: ARNT TACC3 PPI)
O=c1[nH]c2ccccc2n1C1CCN(C(c2nnnn2-c2ccc3c(c2)OCCO3)C2CC2)CC1 (centres undefined)	Rin1-Abl PPI inh 17 (no result: AI-2 QS mod, ARNT TACC3 PPI) | Rin1-Abl confirm 20 | GFP quench inactive | GFP quench dose inactive
CCC(C)NC(=O)c1c(N)n(CC2CCCO2)c2nc3ccccc3nc12 (centres undefined)	Rin1-Abl PPI inh 5.7 | Rin1-Abl confirm inactive | GFP quench inactive
CCN(CC)C(=O)c1ccc(NC(=O)c2ccc(-c3nn(C)c(=O)c4ccccc34)cc2)cc1	none
CC=Cc1ccc2n(c1=O)C[C@@H]1[C@@H](CO)[C@H](C(=O)OC)[C@H]2N1CC1CCCCC1 (mixture of isomers)	none (no result: Rin1-Abl PPI inh, AI-2 QS mod, sPLA2-III inh)
O=C(Cc1ccncc1)N1CCCCN2[C@H](CO)[C@@H](c3ccc(C#Cc4ccccc4F)cc3)[C@@H]2C1	none (no result: Rin1-Abl PPI inh, AI-2 QS mod, sPLA2-III inh)
O=C(Cc1ccccn1)N1CCCCN2[C@H](CO)[C@H](c3ccc(-c4ccccc4F)cc3)[C@H]2C1	none (no result: Rin1-Abl PPI inh, AI-2 QS mod, sPLA2-III inh)
COC(=O)[C@H]1[C@H](CO)[C@H]2Cn3c(ccc(-c4ccccc4OC)c3=O)[C@@H]1N2Cc1ccccc1	none (no result: Rin1-Abl PPI inh, AI-2 QS mod, sPLA2-III inh)
CCN(CC)C(=O)c1ccc(NC(=O)c2cccc(S(=O)(=O)N3CCN(Cc4ccccc4)CC3)c2)cc1	none
CCN(CC)C(=O)c1ccc(NC(=O)Cn2nc(C)c3ccccc3c2=O)cc1	AI-2 QS mod -88 | JMH597 growth rt inactive | BB721 const-QS lum 94 | BB721 growth inactive | AI-2 QS JMH597 96
Cc1ccc(O)c(CN2CCN(c3ccccc3)CC2)c1	AI-2 QS mod -79 | JMH597 growth rt inactive | BB721 const-QS lum 85 | BB721 growth inactive | AI-2 QS JMH597 91
CN1[C@@H]2c3cccc(=O)n3C[C@H]1[C@H](CO)[C@H]2C(=O)NCC1CC1	none (no result: Rin1-Abl PPI inh, AI-2 QS mod, sPLA2-III inh)
CCN1CCN(c2ccc(N)cc2C)CC1	ARNT TACC3 PPI 48
CC(C)CC#Cc1ccc([C@@H]2[C@H]3CN(C(=O)Cc4ccccn4)CCCCN3[C@H]2CO)cc1	none (no result: Rin1-Abl PPI inh, AI-2 QS mod, sPLA2-III inh)
CNCC(O)c1ccc(O)cc1 (centres undefined)	none (no result: ARNT TACC3 PPI)
CC[C@H](OC(C)=O)C(C[C@H](C)N(C)C)(c1ccccc1)c1ccccc1	Rin1-Abl PPI inh 6.8 (no result: AI-2 QS mod) | Rin1-Abl confirm 8.4 | GFP quench inactive
CCCN1CCc2cc(O)cc3c2[C@H]1Cc1ccc(O)c(O)c1-3	Rin1-Abl PPI inh 11 | Rin1-Abl confirm 12 | GFP quench 8.6
Nc1ccccc1C(=O)OCC(=O)N1CCc2ccccc21	none (no result: ARNT TACC3 PPI)
CCN(CC)C(=O)c1ccc(NC(=O)c2cc(S(=O)(=O)N3CCCCCC3)ccc2OC)cc1	Rin1-Abl PPI inh 86 | Rin1-Abl confirm 90 | GFP quench inactive | GFP quench dose inactive
O=C(Cc1ccccn1)N1CCCCN2[C@H](CO)[C@@H](c3ccc(-c4ccc(F)cc4)cc3)[C@@H]2C1	none (no result: Rin1-Abl PPI inh, AI-2 QS mod, sPLA2-III inh)
COc1ccc(-n2nnnc2C(c2ccccc2)N2CCC(n3c(=O)[nH]c4ccccc43)CC2)cc1 (centres undefined)	none (no result: AI-2 QS mod, ARNT TACC3 PPI)
CCCCn1c(NC(=O)c2ccc(Br)o2)c(C(=O)OCC)c2nc3ccccc3nc21	Rin1-Abl PPI inh 7.3 | Rin1-Abl confirm inactive | GFP quench inactive
COc1ccc(-n2nnnc2C(C2CC2)N2CCC(n3c(=O)[nH]c4ccccc43)CC2)cc1 (centres undefined)	Rin1-Abl PPI inh 20 (no result: AI-2 QS mod, ARNT TACC3 PPI) | Rin1-Abl confirm 24 | GFP quench inactive | GFP quench dose inactive
O=C(c1cc2cc(Br)ccc2[nH]1)N1CCC2(CC1)OCCO2	AI-2 QS mod inconclusive | JMH597 growth rt inactive | BB721 const-QS lum 94 | BB721 growth inactive | AI-2 QS JMH597 96
O=c1c2ccccc2nc(CSc2ncnc3nc[nH]c23)n1-c1ccccc1	Rin1-Abl PPI inh 7.6 | Rin1-Abl confirm inactive | GFP quench inactive
COC(=O)[C@H]1[C@H](CO)[C@H]2Cn3c(ccc(-c4cccnc4)c3=O)[C@@H]1N2S(=O)(=O)c1ccccc1F	none (no result: Rin1-Abl PPI inh, AI-2 QS mod, sPLA2-III inh)
COc1ccc(-n2nnnc2C(c2cccc(OC)c2OC)N2CCC(n3c(=O)[nH]c4ccccc43)CC2)cc1 (centres undefined)	Rin1-Abl PPI inh 19 (no result: AI-2 QS mod, ARNT TACC3 PPI) | Rin1-Abl confirm 16 | GFP quench inactive
CC(Cc1ccc(O)cc1)NCC(O)c1ccc(O)c(O)c1 (centres undefined)	Rin1-Abl PPI inh 14 (no result: AI-2 QS mod, ARNT TACC3 PPI) | Rin1-Abl confirm 9.3 | GFP quench inactive
COc1ccc(-c2ccc([C@@H]3[C@H]4CN(C(=O)Cc5ccncc5)CCCCN4[C@H]3CO)cc2)cc1	none (no result: Rin1-Abl PPI inh, AI-2 QS mod, sPLA2-III inh)
